Rab9 promoter act – qHTS Assay for Rab9 Promoter Activators; Huh7 Rab9 promoter-luciferase reporter, luminescence, 24 h; Potency, µM (top dose mostly 9.22 µM), for inactives: at the top dose activation, negative = inhibition, usual class: activators; 320,000 tested, 2.8% active; also: % of control where 0% means no effect; nearly all actives have a fitted effect of over 60% in size
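Stable Rab9-luc Huh7, 1500 cells/well, 2 h settle; cmpd in DMSO, 24 h, 37 °C/5% CO2; luciferase reagent 10 min RT; luminescence.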
SMN2 splice enh – qHTS Assay for Enhancers of SMN2 Splice Variant Expression | HEK293 SMN2-luciferase splicing reporter, luminescence, 30-36 h | Potency, µM (doses to about 46.1 µM), inactives show at the top dose activity change, positive = activation, most hits filed as activators | 210,000 tested, 2.8% active; also: % of control where 0% means no effect; nearly all actives have a fitted effect of over 55% in size
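qHTS luciferase splicing reporter: luminescence rises when SMN2 exon 7 is included in transfected HEK293 cells. Compound exposure lasted 30-36 h at 37C, with 4.5 mM final sodium butyrate as control, followed by a ONE-Glo read.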
FLuc counter – qHTS profiling assay for firefly luciferase inhibitor/activator using purifed enzyme and Km concentrations of substrates (counterscreen for miR-21 project). Luciferin 4-monooxygenase (Photinus pyralis), P08659. purified FLuc, Km substrates, luminescence inhibition. Potency, µM (top dose mostly 57.5 µM), without a hit: at the highest dose activity change, negative = inhibition, most hits filed as inhibitors. 360,000 tested, 6.9% active. AID 588342, 2011;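 also: plate controls were vehicle for no effect and reference inhibitor for full effect; nearly all actives have a fitted effect of over 55% in size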
Target sequence (P08659 whole entry, looked up): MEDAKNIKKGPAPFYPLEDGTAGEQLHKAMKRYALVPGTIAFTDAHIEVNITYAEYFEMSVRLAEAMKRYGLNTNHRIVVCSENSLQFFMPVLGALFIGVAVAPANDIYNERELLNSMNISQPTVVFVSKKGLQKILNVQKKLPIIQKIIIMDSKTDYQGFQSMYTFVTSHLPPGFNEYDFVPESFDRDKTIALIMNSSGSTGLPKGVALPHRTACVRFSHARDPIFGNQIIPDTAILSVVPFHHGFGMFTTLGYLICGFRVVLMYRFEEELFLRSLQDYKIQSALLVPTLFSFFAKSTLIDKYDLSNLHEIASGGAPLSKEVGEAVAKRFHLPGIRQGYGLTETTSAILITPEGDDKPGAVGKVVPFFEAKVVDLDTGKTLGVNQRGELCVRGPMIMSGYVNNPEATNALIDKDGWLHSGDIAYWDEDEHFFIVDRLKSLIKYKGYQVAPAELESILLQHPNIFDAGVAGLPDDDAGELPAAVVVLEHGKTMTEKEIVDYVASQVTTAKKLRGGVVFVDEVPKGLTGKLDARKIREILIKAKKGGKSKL
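Purified P. pyralis luciferase, 10 nM final, with Km-level 10 uM D-luciferin and 10 uM ATP in 50 mM Tris acetate pH 7.5, 10 mM Mg acetate, 0.01% Tween-20, 0.05% BSA; 6-point qHTS titration about 60 µM downward; luminescence read.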
NPC1 prom act – qHTS Assay for NPC1 Promoter Activators; Huh7 NPC1 promoter luciferase reporter, 24 h; 320,000 tested, 2.4% active; AID 485313, 2010; Potency, µM (titrated, usually from 9.22 µM), inactives show at the top dose activation, most hits filed as activators; also: % of control where 0% means no effect; nearly all actives have a fitted effect of over 60% in size
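Luminescence from an NPC1 promoter-driven luciferase reporter in stably transfected Huh7 cells was measured after 24 h compound treatment at 37 °C, followed by 10 min ambient incubation with luciferase detection reagent.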
ELG1 genotoxic – qHTS screen for small molecules that induce genotoxicity in human embryonic kidney (HEK293T) cells expressing luciferase-tagged ELG1. HEK293T ELG1-luciferase reporter, luminescence, 16 h. Potency, µM (series often up to 46 µM), for inactives: at the top dose activity change, positive = activation, actives largely listed as activators. 330,000 tested, 1.3% active. AID 504466, 2011; also: % of control where 0% means no effect; nearly all actives have a fitted effect of over 60% in size
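HEK293T cells expressing luciferase-tagged ELG1 were treated with compound or DMSO for 16 hr at 37°C. Luciferase activity was then read after 30 min with ONE-Glo at room temperature; rising signal flags genetic stress.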
Numbers without * were called inactive; u = inconclusive; x = no result shown; [ ] = dose if it differs, or a comment. An excerpt weighted towards active compounds, which were near 7.4% of everything screened. Calls follow the shape of the dose curve; as a rule, active = well fitted curve in the direction sought with a large enough effect; inconclusive = small, poorly fitted or top-dose-only effect, or another doubt; inactive = no such curve, though single readings can be large; an effect the other way counts as inactive or inconclusive. Potency is read from the fitted curve at half-maximal effect.

SMILES	Rab9 promoter act	SMN2 splice enh	FLuc counter	NPC1 prom act	ELG1 genotoxic
CCOC(=O)CC(NC(=O)c1cc2cc(Cl)ccc2oc1=O)c1ccc(C)cc1 (stereo unspecified)	x	3%	-5%	x	x
O=C(Cc1ccccc1)NNC(=O)Nc1ccccc1	2%	x	17µM*	-2%	-2%
c1ccc(Nc2nc3ccccc3[nH]2)nc1	3.5µM*	u	24µM*	u	u
Cc1cccc(CNc2nc(-c3ccccc3CN(C)C)nc3ccccc23)c1	x	-27%	x	x	x
COc1cc2oc(=O)c3c4c(cc5ccc(c1CCN(C)C)c2c53)OCO4	x	11%	x	x	x
CCCCOC(=O)/C(C#N)=C/c1ccc(-c2ccc(Br)cc2)o1	x	3%	-19%	x	x
Cc1cc(S(=O)(=O)Nc2cccc(-c3ccc(N4CCOCC4)nn3)c2)c(C)cc1Cl	x	x	12µM*	x	x
O=C(Nc1nc(COc2ccccc2)cs1)C12CC3CC(CC(C3)C1)C2	23%	-69%	15µM*	12%	u
O=[N+]([O-])c1ccc(N2CCOCC2)cc1O	1%	x	-2%	-2%	0%
CCc1c(C)sc(NC(=O)c2ccco2)c1C#N	3.5µM*	x	17µM*	u	u
CCS(=O)(=O)N1CCc2cc(C(=O)Nc3cc(OC)c(Cl)cc3OC)ccc21	x	x	4%	x	x
COC(=O)C1=C(C(=O)OC)[C@@H]2N(Cc3ccccc3)c3ccccc3[C@@]23C[C@@H](C(=O)OC)N(S(=O)(=O)c2c(C)noc2C)C3=N1	x	-1%[9.22 µM]	x	x	x
COc1cc(NC(=O)CSc2nc(-c3ccccc3)no2)cc(OC)c1	x	x	1%	x	x
COc1ccc(/C(C)=N/N2CCCCC2)c(O)c1	18%	x	9.5µM*	5%	7%
O=C(O)c1ccc(N=Nc2c(O)[nH]c3ccc(Br)cc23)cc1	u	x	11µM*	1.3µM*	18µM*
O=C(NCc1ccccc1)c1noc2c1CCCCC2	1.6µM*	25µM*	21µM*	3.5µM*	u
Cc1ccc(C(=O)NCCC(=O)N2CCCC2)cc1	3.2µM*	x	11µM*	4µM*	23µM*
C/C(=N/NC(=O)c1ccco1)c1ccc(NC(=O)c2ccc(F)cc2)cc1	u	16µM*	u	29%	13%
COc1ccc(NC(=O)Nc2ccccc2C(N)=O)cc1OC	x	-8%	19µM*	x	x
CCN(CC)C(=O)CSC(=Nc1ccccc1F)NC#N	4µM*	14µM*	-2%	u	u
CC(=O)Nc1sc(N/N=C\c2ccc(O)cc2)nc1-c1cccs1	22%	x	12µM*	11%	u
O=C(NCCc1ccccc1)c1ccc2c(c1)N(Cc1ccc(Cl)cc1)C(=O)CS2	x	-48%	0%	x	x
O=C(Nc1ccc(NS(=O)(=O)c2ccccc2)cc1)c1ccccc1	0%	x	-2%	0%	6%
CCOc1ccc(NC(=O)Cn2c(=O)n(-c3ccccc3)c(=O)c3ccc(C(=O)NCc4ccc5c(c4)OCO5)cc32)cc1	x	14%	-3%	x	x
Nc1ccc(C(=O)Nc2ccc3nc(-c4ccncc4)[nH]c3c2)cc1	11%	u	17µM*	0%	-2%
SMILES	Rab9 promoter act	SMN2 splice enh	FLuc counter	NPC1 prom act	ELG1 genotoxic
O=C(OCC1CC(c2ccccc2)=NO1)c1ccc(Br)cc1 (stereo unspecified)	2%	u	6%	0%	0%
Cc1cccc(Cn2c(SCc3ccc(C(=O)NCCc4ccccc4)cc3)nc3ccncc32)c1	x	6%	-12%	x	x
Cc1cc(Cl)ccc1OCC(=O)N1CCCCC1	28%	u	17µM*	u	21µM*
C/C(=N\NC(=O)c1nc2ccccn2c1C)c1cc2ccccc2o1	3%	11%	-3%	-2%	-6%
CC(C)[C@@H](CC(=O)N[C@@H]1CCNC[C@H]1C(=O)N[C@H](CC(=O)N[C@@H](CCC(=O)O)CC(=O)O)Cc1c[nH]c2ccccc12)NC(=O)C[C@H](CO)NC(=O)[C@@H]1CNCC[C@H]1N	x	10%	x	x	x
C#CCn1c(=NC(=O)c2cccs2)sc2cccc(OC)c21	30%	-14%	u	1%	u
COc1ccc(C(=O)COC(=O)c2ccc3c(c2)OCCO3)c(OC)c1	23%	x	12µM*	-2%	14%
O=C(c1ccc(CS(=O)(=O)c2c(Cl)cccc2Cl)o1)N1CCN(c2ccccc2)CC1	x	-41%	-7%	x	x
Cc1ccc2c(c1)-c1c(cnc3cc(-c4ccc(F)cc4)nn13)CO2	x	-1%	0%	x	x
Cc1ccccc1CNC(=O)C1CCN(c2nnc(-n3c(C)ccc3C)s2)CC1	x	-4%	-8%	x	x
O=C(Cn1ncc2ccsc2c1=O)N1CCN(c2ccc(F)cc2)CC1	x	-17%	1%	x	x
Cc1ccn2cc(-c3cccc(NC(=O)c4ccccc4)c3)nc2c1	22%	u	4.3µM*	3%	1%
CCc1nc2c(oc3ccccc32)c(=O)[nH]1	23%	6%	u	24%	5%
c1ccc(N2CCN(c3cnc4ccccc4n3)CC2)cc1	1.1µM*	3.5µM*	3.4µM*	1.6µM*	1%
CC(C)C(=O)Nc1ccc(C(=O)Nc2nnc(C(C)C)s2)cc1	u	x	u	23%	12%
O=C(N/N=C/c1ccccn1)c1sc2ccccc2c1Cl	-1%	x	9.5µM*	-1%	u
Cc1noc(C)c1C(=O)N1CCC2(CCCN(c3ccccn3)C2)CC1	x	11%	x	x	x
Cc1cc(C(=O)COC(=O)c2n[nH]c3ccccc23)c(C)n1CC1CCCO1 (stereo unspecified)	0.32µM*	-34%	u	0.35µM*	u
CC1(C)Oc2ccc(NC(=O)c3ccco3)cc2O1	2.5µM*	13µM*	6µM*	1µM*	u
O=C(NCc1ccccc1)c1ccc2c(=O)n(CC3CCCO3)c(=S)[nH]c2c1 (stereo unspecified)	-2%	-7%	3%	1%	0%
O=C(O)c1cc(N/N=C/c2ccc(-c3ccc(F)cc3)o2)ccc1Cl	u	x	9.5µM*	u	u
CN(C(=O)CSc1nnc(Nc2ccccc2F)s1)C1CCS(=O)(=O)C1 (stereo unspecified)	x	x	x	x	2%
Cc1cc(C)n2nc(-c3ccc(Cl)cc3)nc2n1	x	16µM*	15µM*	x	x
Cn1cc(CN(C(=O)Nc2ccccc2)C2CCCCC2)c2ccccc21	x	-2%	-14%	x	x
Clc1ccc(CONc2ncnc3nonc23)c(Cl)c1	3.5µM*	u	u	u	3%
Brc1ccc(-c2ccc(C3Nc4cccc5cccc(c45)N3)o2)cc1	4%	x	-5%	-3%	-2%
Cc1cc(C(=O)CN2C(=O)NC(CC(C)C)C2=O)c(C)n1-c1ccccc1F (stereo unspecified)	1.1µM*	25%	13µM*	2.2µM*	u

Compound activity: PubChem BioAssay, National Center for Advancing Translational Sciences (NCATS)
